A number with no mark means an inactive call. Inconclusive results are not listed. Activity calls are given as the source filed them. Unless noted, calls come from the whole dose curve. Where only a bound is given, the exact number is not on record here.

One assay deals with Glucocorticoid receptor (Homo sapiens) (UniProt P04150). Kind of assay: GR-EFC Redistribution (AID 451). Note: potency is the fitted concentration of half-maximal effect. Particulars: CHO-K1 GR-EFC translocation, beta-gal luminescence, 2 h. The method in brief: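 CHO-K1 cells stably expressing nuclear-localized β-gal enzyme acceptor and GR fused C-terminally to the enzyme donor fragment; ligand-driven nuclear translocation restores β-gal by complementation. Compounds titrated up to 46 uM final, 2 h at 37 °C; luminescence read.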
Chain of Glucocorticoid receptor (Homo sapiens) (P04150 whole entry, looked up, the tested form may be a part): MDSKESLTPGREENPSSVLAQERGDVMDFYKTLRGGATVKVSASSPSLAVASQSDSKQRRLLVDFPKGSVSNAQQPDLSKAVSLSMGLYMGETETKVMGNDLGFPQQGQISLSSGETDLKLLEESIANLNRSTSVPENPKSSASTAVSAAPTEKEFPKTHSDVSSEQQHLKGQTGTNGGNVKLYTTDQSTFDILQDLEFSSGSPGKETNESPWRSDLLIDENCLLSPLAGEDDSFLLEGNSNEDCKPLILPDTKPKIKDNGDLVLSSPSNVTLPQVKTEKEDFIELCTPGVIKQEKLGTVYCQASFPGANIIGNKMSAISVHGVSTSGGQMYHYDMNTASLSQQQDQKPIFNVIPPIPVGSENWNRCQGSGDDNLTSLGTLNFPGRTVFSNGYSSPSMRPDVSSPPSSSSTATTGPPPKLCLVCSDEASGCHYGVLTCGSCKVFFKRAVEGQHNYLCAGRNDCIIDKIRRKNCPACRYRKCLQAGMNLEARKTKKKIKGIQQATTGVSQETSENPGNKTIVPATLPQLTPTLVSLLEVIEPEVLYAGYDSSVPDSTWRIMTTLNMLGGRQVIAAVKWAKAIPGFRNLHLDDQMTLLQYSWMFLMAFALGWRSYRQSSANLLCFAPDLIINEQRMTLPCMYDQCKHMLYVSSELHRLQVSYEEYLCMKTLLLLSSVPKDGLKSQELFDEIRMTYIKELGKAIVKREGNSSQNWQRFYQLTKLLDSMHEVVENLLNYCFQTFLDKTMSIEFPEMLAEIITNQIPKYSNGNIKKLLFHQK
For the molecule `COc1cccc(Cn2c(=O)c(-c3cccs3)nc3cnc(N4CCN(C)CC4)nc32)c1`, the Potency is over 46 µM.
Still for that read-out and setting: in the case of `Cn1c(=O)c(-c2ccc(Cl)cc2)nc2cnc(Oc3ccccc3)nc21` it was over 46 µM; in that of `CCNc1ncc2nc(-c3ccccc3)c(=O)n(-c3ccc(OC)cc3)c2n1`, over 46 µM; in that of `O=C(c1ccncc1)N1CCC2(CC1)CN(c1ccc(-c3ccccc3)cc1)C2`, over 46 µM.
The same measure, in the same setting: in the case of `COCCn1c(=O)c(-c2ccc(OC)cc2)nc2cnc(Oc3cccc(Cl)c3)nc21` it was over 46 µM; in that of `COc1ccc(-c2nc3cnc(N4CCN(C)CC4)nc3n(CCC#N)c2=O)cc1`, over 46 µM; in that of `O=C(c1cc(C(F)(F)F)cc(C(F)(F)F)c1)N1CCC2(CCCN(c3ccccn3)C2)CC1`, over 46 µM.
Same read-out and setting: in the case of `O=S(=O)(c1ccccc1)N1CCC2(CCN(c3ncccn3)CC2)CC1` it was over 46 µM; in that of `O=S(=O)(c1ccccc1)N1CCC[C@@]2(CCN(C(c3ccccc3)c3ccccc3)C2)C1`, over 46 µM.
Regarding `O=S(=O)(c1ccccc1)N1CCC2(CCCN(Cc3ccccc3)C2)CC1`, the Potency is over 46 µM.
Still for that read-out and setting: in the case of `O=C(c1csnn1)N1CCC2(CCCN(c3ccccn3)C2)CC1` it was over 46 µM; in that of `COc1ccc(C(=O)N2CCC3(CCCN(Cc4nccs4)C3)CC2)cc1`, over 46 µM.
With `COc1ccc(CNc2nc(-c3ccccc3CN(C)C)nc3ccccc23)c(OC)c1`, the Potency is over 46 µM.
Same read-out and setting: in the case of `Cn1cccc1C(=O)N1CCC2(CCCN(Cc3nccs3)C2)CC1` it was over 46 µM; in that of `Cn1c(=O)cnc2cnc(Nc3ccccc3)nc21`, over 46 µM; in that of `O=c1c(-c2cccs2)nc2cnc(Oc3ccccc3)nc2n1-c1ccccc1`, over 46 µM.
The same measure, in the same setting: in the case of `O=C(c1cnccn1)N1CCC2(CC1)CN(Cc1ccccc1)C2` it was over 46 µM; in that of `O=C(Oc1ccccc1)N1CCC2(CCCN(c3cccc(-c4ccccc4)c3)C2)CC1`, over 46 µM.
Same read-out and setting: in the case of `COc1ccc(C(=O)N2CCC3(CCCN(c4ccncc4)C3)CC2)cc1` it was over 46 µM; in that of `CC(=O)N1CCC2(CCN(Cc3ccc(C#N)cc3)CC2)CC1`, over 46 µM; in that of `COc1ccccc1CNc1cc(-c2cccc(NS(C)(=O)=O)c2)ncn1`, over 46 µM.
As for `O=C(Oc1ccccc1)N1CCC2(CCCN(c3ncccn3)C2)CC1`, the Potency is over 46 µM.
As for `COc1ccc(-n2c(=O)c(-c3ccc(Cl)cc3)nc3cnc(N4CCOCC4)nc32)cc1`, the Potency is over 46 µM.
The same measure, in the same setting: in the case of `N#Cc1ccc(CN2CCCC3(CCN(C(=O)c4cnccn4)CC3)C2)cc1` it was over 46 µM; in that of `O=C(c1ccncc1)N1CCC2(CCCN(c3ncccn3)C2)CC1`, over 46 µM.
Same read-out and setting: in the case of `O=C(c1csnn1)N1CCC2(CCCN(c3ccc(-c4ccccc4)cc3)C2)CC1` it was over 46 µM; in that of `Cn1c(=O)c(-c2ccccc2)nc2cnc(Oc3ccccc3)nc21`, over 46 µM; in that of `O=C(c1ccco1)N1CCC2(CC1)CCN(c1ccccn1)CC2`, over 46 µM.
Still for that read-out and setting: for `Cc1noc(C)c1C(=O)N1CCC2(CC1)CCN(C(c1ccccc1)c1ccccc1)CC2` the value was over 46 µM.
On to `COc1ccc(Oc2ncc3nc(-c4cccs4)c(=O)n(Cc4cccc(OC)c4)c3n2)cc1`, for which the Potency is over 46 µM.
Same read-out and setting: for `O=C(c1ccncc1)N1CCC2(CCN(Cc3cc(C(F)(F)F)cc(C(F)(F)F)c3)CC2)CC1` the value was over 46 µM; for `O=C(c1cccc(F)c1)N1CCC2(CC1)CCN(c1ccccn1)CC2`, over 46 µM.
For `COc1ncc2nc(C)c(=O)n(CCC#N)c2n1`, the Potency is over 46 µM.
On the same count and under the same terms, in the case of `CCNc1ncc2nc(-c3ccc(Cl)cc3)c(=O)n(C3CC3)c2n1` it was over 46 µM.
Consider `Cc1cccc(CNc2cc(-c3ccc(N(C)C)cc3)ncn2)c1`, for which the Potency is over 46 µM.
Same read-out and setting: in the case of `O=C(Oc1ccccc1)N1CCC2(CC1)CCN(c1ccccn1)CC2` it was over 46 µM.
For `COc1ccc(C(=O)N2CCC3(CCCN(c4ccc(-c5ccccc5)cc4)C3)CC2)cc1`, the Potency is over 46 µM.

Another assay deals with Mitogen-activated protein kinase 10 (Mus musculus) (UniProt Q61831). Description: JNK3 AlphaScreen Assay (AID 530; active = well fitted curve in either direction with a large enough effect, not every such curve was filed as active;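 note: kinase came from lysate of stimulated human HepG2 cells; signal reports phosphorylation of biotinylated GST-cJun 1-79 at Ser73 with 10 µM ATP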). To be noted: JNK3 lysate, c-Jun phosphorylation; series mostly up to 57.1 µM. An outline of the steps:
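JNK3 came from HepG2 lysates pre-activated with IL-1beta and TNF-alpha and phosphorylated biotinylated GST-cJun (1-79) at 10 uM ATP, pH 7.6, room temperature. Compounds were titrated. AlphaScreen signal used anti-phospho-cJun (Ser73) antibody.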
For orientation: Alpha assays give light when donor and acceptor beads are brought close together.
`Cn1c(=O)c(-c2ccc(Cl)cc2)nc2cnc(Oc3ccccc3)nc21`: the Potency result is “inactive”.
Still for that read-out and setting: in the case of `CCNc1ncc2nc(-c3ccccc3)c(=O)n(-c3ccc(OC)cc3)c2n1` it was “inactive”; in that of `O=C(c1ccncc1)N1CCC2(CC1)CN(c1ccc(-c3ccccc3)cc1)C2`, “inactive”.
As to `N#Cc1ccc(CN2CC3(CCN(C(=O)c4ccncc4)CC3)C2)cc1`, the Potency result was “inactive”.
On the same count and under the same terms, in the case of `COCCn1c(=O)c(-c2ccc(OC)cc2)nc2cnc(Oc3cccc(Cl)c3)nc21` it was “inactive”; in that of `COc1ccc(-c2nc3cnc(N4CCN(C)CC4)nc3n(CCC#N)c2=O)cc1`, “inactive”.
On the same count and under the same terms, in the case of `O=C(c1cc(C(F)(F)F)cc(C(F)(F)F)c1)N1CCC2(CCCN(c3ccccn3)C2)CC1` it was “inactive”; in that of `O=S(=O)(c1ccccc1)N1CCC2(CCN(c3ncccn3)CC2)CC1`, “inactive”; in that of `O=S(=O)(c1ccccc1)N1CCC[C@@]2(CCN(C(c3ccccc3)c3ccccc3)C2)C1`, “inactive”.
For the molecule `O=S(=O)(c1ccccc1)N1CCC2(CCCN(Cc3ccccc3)C2)CC1`, the Potency result is “inactive”.
For `O=C(c1csnn1)N1CCC2(CCCN(c3ccccn3)C2)CC1`, the Potency result was “inactive”.
Regarding `COc1ccc(C(=O)N2CCC3(CCCN(Cc4nccs4)C3)CC2)cc1`, the Potency result is “inactive”.
Same read-out and setting: in the case of `COc1ccc(CNc2nc(-c3ccccc3CN(C)C)nc3ccccc23)c(OC)c1` it was “inactive”.
Same read-out and setting: in the case of `Cn1cccc1C(=O)N1CCC2(CCCN(Cc3nccs3)C2)CC1` it was “inactive”; in that of `O=c1c(-c2cccs2)nc2cnc(Oc3ccccc3)nc2n1-c1ccccc1`, “inactive”.
For the molecule `O=C(c1cnccn1)N1CCC2(CC1)CN(Cc1ccccc1)C2`, the Potency entry was “inactive”.
As for `O=C(Oc1ccccc1)N1CCC2(CCCN(c3cccc(-c4ccccc4)c3)C2)CC1`, the Potency entry was “inactive”.
Same read-out and setting: for `CS(=O)(=O)N1CCC2(CCN(Cc3ccc(C#N)cc3)CC2)CC1` the value was “inactive”.
Same read-out and setting: in the case of `COc1ccc(C(=O)N2CCC3(CCCN(c4ccncc4)C3)CC2)cc1` it was “inactive”.
On the same count and under the same terms, in the case of `CC(=O)N1CCC2(CCN(Cc3ccc(C#N)cc3)CC2)CC1` it was “inactive”; in that of `COc1ccccc1CNc1cc(-c2cccc(NS(C)(=O)=O)c2)ncn1`, “inactive”; in that of `COc1ccc(-n2c(=O)c(-c3ccc(Cl)cc3)nc3cnc(N4CCOCC4)nc32)cc1`, “inactive”.
As for `N#Cc1ccc(CN2CCCC3(CCN(C(=O)c4cnccn4)CC3)C2)cc1`, the Potency entry was “inactive”.
On the same count and under the same terms, for `O=C(c1ccncc1)N1CCC2(CCCN(c3ncccn3)C2)CC1` the value was “inactive”; for `O=C(c1csnn1)N1CCC2(CCCN(c3ccc(-c4ccccc4)cc3)C2)CC1`, “inactive”; for `Cn1c(=O)c(-c2ccccc2)nc2cnc(Oc3ccccc3)nc21`, “inactive”.
Regarding `O=C(c1ccco1)N1CCC2(CC1)CCN(c1ccccn1)CC2`, the Potency result was “inactive”.
The same measure, in the same setting: in the case of `Cc1noc(C)c1C(=O)N1CCC2(CC1)CCN(C(c1ccccc1)c1ccccc1)CC2` it was “inactive”; in that of `O=C(c1ccncc1)N1CCC2(CCN(Cc3cc(C(F)(F)F)cc(C(F)(F)F)c3)CC2)CC1`, “inactive”; in that of `O=C(c1cccc(F)c1)N1CCC2(CC1)CCN(c1ccccn1)CC2`, “inactive”.
With `COc1ncc2nc(C)c(=O)n(CCC#N)c2n1`, the Potency result was “inactive”.
For the molecule `CCNc1ncc2nc(-c3ccc(Cl)cc3)c(=O)n(C3CC3)c2n1`, the Potency entry is “inactive”.
The same measure, in the same setting: for `Cc1cccc(CNc2cc(-c3ccc(N(C)C)cc3)ncn2)c1` the value was “inactive”; for `O=C(Oc1ccccc1)N1CCC2(CC1)CCN(c1ccccn1)CC2`, “inactive”.
Same read-out and setting: in the case of `COc1ccc(C(=O)N2CCC3(CCCN(c4ccc(-c5ccccc5)cc4)C3)CC2)cc1` it was “inactive”.
